Measurements published in PubChem BioAssay AID588819 (The Scripps Research Institute Molecular Screening Center, 2011).
Among all 360,000 compounds or so, about 320 (0.089%) were called active. The sample as a whole holds a higher share of actives than the screen did. Values without a mark were called inactive. Cut-off read from the data, not from the text of the source: active = activation above about 19% (passing the limit was not always enough); inactive = the rest.

What follows are compounds tested against Muscarinic acetylcholine receptor M1 (Homo sapiens) (UniProt P11229) (assay: CHRM1 PAMs potentiating acetylcholine calcium signal – CHO-K1 cells, Fluo-8 calcium fluorescence, 1536-well, primary screen (AID 588819)). Details: CHO-K1 hM1, Fluo-8 calcium fluorescence, ACh EC20; at 3 µM; hits give high values; 0% = ACh EC20, 100% = maximal ACh.
Sequence of Muscarinic acetylcholine receptor M1 (Homo sapiens) (P11229 whole entry, looked up): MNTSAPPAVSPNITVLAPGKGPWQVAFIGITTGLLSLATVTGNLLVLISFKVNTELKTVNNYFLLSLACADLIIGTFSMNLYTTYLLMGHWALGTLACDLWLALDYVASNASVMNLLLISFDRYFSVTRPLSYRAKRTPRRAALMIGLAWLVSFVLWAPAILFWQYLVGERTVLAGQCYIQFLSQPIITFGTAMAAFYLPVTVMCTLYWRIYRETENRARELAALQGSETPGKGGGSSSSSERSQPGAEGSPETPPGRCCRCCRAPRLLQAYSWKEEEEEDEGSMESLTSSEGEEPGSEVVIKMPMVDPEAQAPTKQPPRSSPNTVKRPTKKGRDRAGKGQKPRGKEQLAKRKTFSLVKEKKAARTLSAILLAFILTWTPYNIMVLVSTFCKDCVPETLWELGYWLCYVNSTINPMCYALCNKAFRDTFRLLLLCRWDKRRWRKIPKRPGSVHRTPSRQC

Structure (SMILES) | activation
O=C(Cn1nc(C(=O)O)c2ccccc2c1=O)Nc1ccc(F)cc1 | 1.79%
CCc1c(C)nc2ncnn2c1N1CCC(C(=O)NCc2ccc3c(c2)OCO3)CC1 | 5.91%
CCOc1ccc(-c2cc(C(=O)N/N=C/c3ccc(O)cc3)c3ccccc3n2)cc1 | 9.09%
COc1ccc(CCNC(=O)CN(C)S(=O)(=O)c2ccc3nc(C)sc3c2)cc1OC | 8.1%
CN1CCC(=NNC(=O)c2ccc(N(Cc3ccc(Cl)cc3)S(C)(=O)=O)cc2)CC1 | 4.92%
CC1CCN(c2ccc([N+](=O)[O-])c(SCCO)c2)CC1 | 2.03%
CC1CN/C(=C\C(=O)c2ccc(Br)cc2)C(=O)N1 (stereo unspecified) | 5.69%
CC(Sc1nnc2c(n1)C1CCC2(C)C1(C)C)C(=O)Nc1ccccc1 (stereo unspecified) | 11.8%
CC(=O)NC(Cc1ccc(F)c(F)c1)C(=O)NC1CCN(c2nnnn2-c2ccccc2)CC1 (stereo unspecified) | 1.64%
COc1ccc([N+](=O)[O-])cc1N(CC(O)Cn1nnc2ccccc21)S(=O)(=O)c1ccc(C)cc1 (stereo unspecified) | 21.8%
CCC1(CC)NC(=O)N(CC(=O)OCC(=O)NC(=O)c2ccccc2)C1=O | 5.54%
COC(=O)c1ccc2ccccc2c1OC1OC(CO)C(O)C(O)C1NC(C)=O (stereo unspecified) | 9.3%
CCc1ccc(NC(=O)CC2C(=O)NCCN2C(=S)Nc2ccccc2)cc1 (stereo unspecified) | 7.43%
COCCNC(=S)N(CCc1c(C)[nH]c2ccc(C)cc12)Cc1cccnc1 | 9.1%
CCCCNCCS(=O)(=O)NCc1ccccc1 | 4.18%
Nc1nnnn1/N=C/c1cc([N+](=O)[O-])ccc1O | 26.2% (active)
CCOC(=O)c1cc2occc2n1CC(=O)N1CCN(C(=O)c2ccco2)CC1 | 0.31%
CC(NC(=O)C(C)(C)C)C(c1cccs1)N1CCN(Cc2ccccc2)CC1 (stereo unspecified) | -8.56%
O=C(c1ccco1)N1CCN(C(=O)C2CC(c3ccc(Cl)c(Cl)c3)=NO2)CC1 (stereo unspecified) | 1.62%
COc1ccc(NC(=O)c2cnc(NS(=O)(=O)c3ccccc3)nc2)cc1 | 29.7% (active)
Oc1cccc(C2c3[nH]c4ccccc4c3CCN2Cc2cnn(-c3ccccc3)c2)c1 (stereo unspecified) | -6.09%
Cc1ccc(-n2c(CNc3ccc(F)cc3)nnc2SCC(=O)N2CCOCC2)cc1 | 7.13%
CCOC(=O)c1sc(/N=C/C2=C(O)CC(C)(C)CC2=O)c(C(=O)OCC)c1C | 2.16%
CSCCC(NC(=O)c1ccco1)C(=O)OCC(=O)Nc1ncc(Cl)c(C)c1Cl (stereo unspecified) | 20.9% (active)
Cc1cccc(NC(=O)C2CCCN2S(=O)(=O)c2ccc(F)cc2)c1C (stereo unspecified) | 3.34%
CCC(C)[C@H](NC(=O)N1CCn2c1nc1ccccc12)C(=O)NCc1ccc(OC)cc1 (stereo partly specified) | 0.16%
